Measured values from PubChem BioAssay AID1259415 (National Center for Advancing Translational Sciences (NCATS), 2018).
In all, about 410,000 compounds went through this assay and about 18,000 (4.4%) were called active. Another 7% or so got no clear call; they are omitted. The entries come from a sample that favours actives as a whole. Values without a mark were called inactive. Cut-off read from the data, not from the text of the source: active = activity change below about -60%; inconclusive = no clear call, values can overlap the other calls; inactive = above about -39%.

Assay: qHTS Assay for inhibitors of the human cytomegalovirus (HCMV)
Details: HFF cells, HCMV-luciferase reporter, 72 h; at 57.5 µM; stronger effect = lower value
Text: NCGC Assay Overview: Infection with human cytomegalovirus (HCMV) continues to pose significant threats for pregnant women and immunocompromised hosts. HCMV causes serious morbidity and mortality in transplant recipients, and congenital HCMV is the leading infectious cause of mental retardation and deafness in children. In the 1990s, the annual costs associated with the disease burden of congenital CMV were estimated at around $2 billion. A HCMV vaccine is not available yet and HCMV therapies result in intolerable side effects and emergence of drug resistant viruses. […] Towards this goal we have developed and characterized a luciferase HCMV reporter that was initially used in 96 well plates and then optimized to 1536-well plates for utilization in screening of the MLSMR collection, the NGCG diversity collection and the NCGC Pharmaceutical Collection of approved and investigational drugs.
NCGC Assay Protocol Summary:
This is a cell-based assay for HCMV inhibition in HFFs cells. The screening used 2 compound doses and the HCMV-luciferase at MOI of 1 PFU/cell. Cells were treated and infected with HCMV. At 72 h post infection cell lysates were collected and luciferase activity was determined using the Glomax-Multi + Detection System (Promega, Madison, WI). Data were normalized to the controls for basal activity (buffer only) and known HCMV inhibitors Salinmoycin.
1536-well assay protocol for the assay:
(1) Add 3 ul CMV/HFF cell culture. 1000 cells/well in DMEM nirmal media.
(2) Incubate 16 hr at 37C.
(3) Add 23 nl control compound, 10uM of Salinomycin.
(4) Add 23 nl compounds in DMSO solution.
(5) Add 3 ul CMV suspension. Final 1 puf/ul, Virus stock 2000pfu/ul
(6) Incubate 72 hrs at 37C.
(7) Add 4 ul OneGlo Luc Reagent.
(8) Incubate 5 min at room temperature.
% is set by controls: 0 for no effect and ±100 for the full control effect.

Row | SMILES | activity change, negative = inhibition
1 | CCCc1c(-c2ccccc2F)ncn1Cc1ccccc1OC | -31.6%
2 | CC1C(C)N(C(=O)CCl)c2ccccc2N1C(=O)CCl (stereo not drawn) | -38.8%
3 | CCC[C@H]1[C@@H](NS(=O)(=O)c2ccc(F)cc2)CC[C@@]23CCCN2C(=O)CCC[C@@H]13 | -4.65%
4 | COc1ccc(-c2cc(C(F)(F)F)nc(SCC(=O)N(C)Cc3ccccc3)n2)cc1OC | -16.1%
5 | Cc1cc(NC(=O)CSc2ncc(C(=O)Nc3ccc(Cl)cc3)c(=O)n2C)no1 | 7.76%
6 | Cc1ccc(/C=N/NC(=O)C2=NNC(c3ccccc3)(c3ccccc3)C2)c(O)c1 | -93.6% (active)
7 | CN(c1ccccc1)S(=O)(=O)c1ccc(C(=O)N2CCN(c3ccccc3Cl)CC2)cc1 | -25.5%
8 | Cc1ccc2nc(COc3cccc(NC(=O)c4ccccc4Cl)c3)cc(=O)n2c1 | 0.182%
9 | CCOc1ccc(NC(=O)CSc2c3c(nc4ccccc24)CCCC3)cc1 | -11.9%
10 | COC(=O)C(C)N=Cc1ccccc1 (stereo not drawn) | -19.2%
11 | Cc1cc2c(cc1S(=O)(=O)CCC(=O)Nc1ccc(OC(F)(F)F)cc1)OCC(=O)N2 | 5.03%
12 | Cn1c(=O)cc(OCC(=O)N2CCN(c3ccccc3)CC2)c2ccccc21 | 0.385%
13 | CC1CCN(c2ccc([N+](=O)[O-])c(SCCO)c2)CC1 | -72.7% (active)
14 | C[C@@H]1CC2=C(C(=O)OC(C)(C)O2)[C@@H](C2CC2)O1 | 7.2%
15 | C[n+]1ccc(/C=C/c2c[nH]c3ccccc23)cc1 | -99.1% (active)
16 | CCOC(=O)c1c(S(=O)(=O)N2CCCC(C(=O)NCc3ccc(F)cc3)C2)c(C)n(CC)c1C (stereo not drawn) | -1.02%
17 | Cc1ccc(-c2cc(N)n(Cc3cccc(Cl)c3)n2)cc1 | -21.8%
18 | C=CC[n+]1c(-c2ccc(C)cc2)csc1NNC(=O)Nc1ccccc1 | -69.2% (active)
19 | COc1cccc(CNC(=O)C2CCN(S(=O)(=O)c3ccc4c(ccn4C)c3)CC2)c1 | 16.9%
20 | Cc1ccc(C)c(S(=O)(=O)n2nc(C)c(S(=O)(=O)N3CCC(C)CC3)c2C)c1 | -3.95%
21 | Cc1ccc(Cn2c(=O)n(-c3ccc(C)cc3)c(=O)c3c2c2cc(C)ccc2n3C)cc1 | 5.49%
22 | CCS(=O)(=O)N1CCc2cc(C(=O)N3CCN(c4ccccc4OC)CC3)ccc21 | 10.3%

Row | SMILES | activity change, negative = inhibition
23 | COc1cccc(C(=O)N2CCCC(CCC(=O)NCc3ccc(F)c(F)c3)C2)c1 (stereo not drawn) | 34.9%
24 | COc1ccccc1-c1nnc(SCC(N)=O)o1 | 64.6%
25 | O=C(c1ccc2c(c1)OCO2)N1CCNc2ccccc2C1 | -3.54%
26 | CNC(=O)CN1C(=O)c2cccnc2Sc2ccccc21 | 16.8%
27 | N#Cc1cccc(NC(=O)COC(=O)c2ccccc2C(=O)c2ccc(Cl)c([N+](=O)[O-])c2)c1 | -99.2% (active)
28 | CC(C)=CCc1ccc(O)c(=O)cc1C(C)C | -101% (active)
29 | Cc1cccc(OCCCC(=O)Nc2sc3c(c2C(N)=O)CCC(C)C3)c1 (stereo not drawn) | -6.01%
30 | CCOC(=O)N1CCN(C(=O)C2CCN(S(=O)(=O)c3cc(Cl)ccc3OCC)CC2)CC1 | -87% (active)
31 | CCCCCc1c(Cc2ccccc2)ncn1CCc1ccccc1OC | -93.7% (active)
32 | CC1CCCCC1NC(=O)CSc1nnc(N)s1 (stereo not drawn) | 41.4%
33 | COc1cc(C=C(OC(C)=O)c2ccc3c(c2)OCO3)cc(OC)c1OC | 62.8%
34 | Cc1nc(N2CCOCC2)c2c(C)c(C(=O)Nc3ccc(C(F)(F)F)cc3)sc2n1 | -84.9% (active)
35 | Cc1nnc(SCC(=O)N(C(C)C)C(C)C)nc1C | -39.9%
36 | Cc1ccc(C(=O)Nc2ccccc2F)cc1S(=O)(=O)N1CCOCC1 | 31.5%
37 | CC(C)(C)c1ccc(C(=O)NCc2nnc(SCC(=O)N3CCCc4ccccc43)n2-c2ccccc2)cc1 | -18.4%
38 | Cc1ccc(-n2c(C)cc(C(=O)CSc3nnc4ccccn34)c2C)cc1 | -86.1% (active)
39 | Cc1ccc(Cl)cc1NC(=O)/C(C#N)=C\c1cn(Cc2ccc(F)cc2)c2ccccc12 | -6.14%
40 | O=C(/C=C/c1ccccc1[N+](=O)[O-])OCC(=O)N1CCCC1 | 11.1%
41 | CC1CN(C(=O)N2CCC(C(=O)NCc3ccco3)CC2)c2cc(Cl)ccc2O1 (stereo not drawn) | -3.73%
42 | CC(C)COP(=O)(c1ccc(N(C)C)cc1)C(Nc1ccccc1)c1cccnc1 (stereo not drawn) | -101% (active)
43 | COc1ccc(N2CCN(Cc3nc4c(c(=O)[nH]c(=O)n4C)n3Cc3ccc(Cl)cc3)CC2)cc1 | -12.8%
44 | Cn1nc(C(=O)OCC(=O)N(Cc2ccccc2)C(C)(C)C)c2ccccc2c1=O | 2.54%

Row | SMILES | activity change, negative = inhibition
45 | CCOc1cc(C(C(=O)NCC2CCCO2)N(C(=O)Cn2nnc3ccccc32)c2cccc(OC)c2)ccc1O (stereo not drawn) | -8.64%
46 | Cc1ccc(Cc2nnc(SCC(=O)Nc3ccccc3C)[nH]c2=O)cc1 | -1.67%
47 | COc1ccc(CN2CCNC(=O)C2CC(=O)NCc2cn[nH]c2-c2ccccc2)c(F)c1 (stereo not drawn) | -65.5% (active)
48 | CCCCc1cc(=O)oc2c(C)c(OCC(=O)N3CCC(C(N)=O)CC3)ccc12 | -17.9%
49 | O=C1CC(c2nnc(Cc3ccc(Cl)cc3)o2)CN1c1ccccc1 (stereo not drawn) | -4.62%
50 | O=C(c1ccc(CN2CCOCC2)cc1)N1CCN(c2ccccc2F)CC1 | 16.2%
51 | CC(=O)Nc1ccc(NC(=O)COc2ccc(S(=O)(=O)NC(C)c3ccccc3)cc2)cc1 (stereo not drawn) | 28.7%
52 | C=CCNC(=S)NNC(=O)c1ccc(Br)o1 | -7.15%
53 | Cc1cccc(C2CC(=O)Oc3c2c(=O)n(C)c2ccccc32)c1 (stereo not drawn) | 18.7%
54 | COc1cccc(C(=O)Nc2ccc3oc(-c4ccc5ccccc5c4)nc3c2)c1 | 12.9%
55 | Cc1nn(-c2ccc([N+](=O)[O-])cc2)c(N)c1-c1ccccc1 | -65.4% (active)
56 | COc1ccc(CCNS(=O)(=O)c2cc(-c3cc(C)no3)ccc2C)cc1OC | 0%
57 | Cc1ccc2[nH]c(=O)c(CC=C(Cl)Cl)c(C)c2c1 | -11.6%
58 | Cc1ccc(S(=O)(=O)c2nnn3c2nc(N2CCN(c4ccccc4F)CC2)c2cc(Cl)ccc23)cc1C | 11.3%
59 | O=S(=O)(NCC(c1ccccc1)N1CCc2ccccc21)c1ccccc1 (stereo not drawn) | 1.26%
60 | Cc1ccccc1CNC(=O)Cn1c(C)c2cnn(-c3ccccc3)c(=O)c2c1C | -13%
61 | CN(CC(=O)NCCN1CCOCC1)S(=O)(=O)c1ccc(F)cc1 | -13.5%
62 | COc1ccc(OC)c(CCNc2nc3cnc(-c4cccc(Oc5ccccc5)c4)cc3n2C)c1 | -30.5%
63 | Cc1[nH]c2ccccc2c1C(c1ccccc1)c1cccs1 (stereo not drawn) | -20.6%
64 | CCCC(=O)Nc1ccc2oc(-c3ccc(O)c(Br)c3)nc2c1 | 94.7%
65 | O=C(CSc1nnc(CNC(=O)c2ccccc2)n1-c1ccc(F)cc1)Nc1ccccc1F | -5.45%
66 | COC(=O)Cc1nnn2c1[C@H](C)[C@H](c1ccccc1[N+](=O)[O-])OCC2 | -4.47%

Row | SMILES | activity change, negative = inhibition
67 | CSCC[C@H](NC(=O)NCCc1ccc(F)cc1)C(=O)O | -21.4%
68 | O=C(Nc1ccc(Br)cn1)C1CCN(S(=O)(=O)c2cccs2)CC1 | -89.3% (active)
69 | CCS(=O)(=O)N1CCC(n2c(C)nc3cccnc32)CC1 | -0.684%
70 | CCOc1ccc(NC(=O)c2cnn(-c3ccccc3)c2-n2cccc2)cc1 | -19.9%
71 | Cc1ccc2c(O)c(Cc3ccccc3)c(=O)[nH]c2n1 | 22%
72 | Cc1ccc2c(c1)c1c(c(=O)n(-c3ccccc3)c(=O)n1CC(=O)c1ccc(Cl)cc1)n2C | 7.77%
73 | COc1ccc(S(=O)(=O)N2CCN(C(=O)c3cccs3)CC2)cc1OC | 1.26%
74 | CCOc1ccc(Nc2nc(Cc3nnc(SCC(=O)c4ccc(C)cc4)o3)cs2)cc1 | -18.3%
75 | O=[N+]([O-])/C=C/c1ccc2c(ccn2Cc2ccccc2)c1 | -98% (active)
76 | CCN1C(=O)N[C@@H](CCc2ccccc2)C(C(=O)OC)=C1C | -1.16%
77 | COc1ccccc1N1CCN(C(=O)c2cc(=O)c3cc(C)cc(C)c3o2)CC1 | -72.5% (active)
78 | COc1ccc(S(=O)(=O)c2cn(C)c3cc(N4CCCCC4)c(F)cc3c2=O)cc1 | -2.52%
79 | Cc1cc(S(=O)(=O)NCC(C)C)ccc1OCC(=O)NC1CC1 | -9.36%
80 | COc1ccc(C)cc1S(=O)(=O)Nc1cc2c3c(c1)CCC(=O)N3CCC2 | 0.474%
81 | COc1ccc(N2C(=O)CS(=O)(=O)C23C(=O)N(Cc2ccc(C)cc2)c2ccccc23)cc1Cl (stereo not drawn) | -12.4%
82 | Cc1nonc1C1CCCN1C(=O)c1cc(COc2cccc(C(F)(F)F)c2)on1 (stereo not drawn) | 10.6%
83 | Cc1ccc2[nH]c(=O)c(CN3CCCCC3)c(-c3ccccc3)c2c1 | 11.7%
84 | COc1ccc2c(c1)c(N1CCCC1=O)c(C(=O)Nc1ccccc1C(F)(F)F)n2C | -24.2%
85 | CCCn1c(=N)c(C(=O)NCc2ccccc2)cc2c(=O)n3cccc(C)c3nc21 | -7.61%
86 | O=C(Cn1c(=O)n(-c2ccc(F)cc2)c(=O)c2sccc21)Nc1cccc(C(F)(F)F)c1 | -5.68%
87 | CCC1=Nc2cc(C(=O)NCC(C)c3ccccc3)ccc2Sc2ccc(C)cc21 (stereo not drawn) | -7.44%
88 | O=S1(=O)CC(N2CCSCC2)CN1Cc1cn(Cc2cccc(Cl)c2)nn1 (stereo not drawn) | -0.598%
